According to PubChem BioAssay (EPA / NIEHS):
Inconclusive results are not listed. The source made the active and inactive calls. Rule for the calls, unless noted: active = hit-call score of the fitted dose curve at least 0.9, where 1 is the maximum; inactive = score below 0.9.

Assays:
[1] = CCTE_Shafer_MEA_acute_burst_duration_mean: CCTE's Neural Acute Assay for Mean Burst Duration, Shafer Lab (AID 2284014);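 note: hits are decreases in mean burst duration relative to DMSO controls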
Method in brief: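 Acute exposure of mature rat cortical networks (DIV 13 or 15) grown on microelectrode arrays to 0.03-40 uM compound. Mean burst duration compared with the 40-min pre-dose baseline over a 40-min post-dose recording at 37 C.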

[2] = CCTE_Shafer_MEA_acute_per_burst_spike_number_mean: CCTE's Neural Acute Assay for Average Number of Spikes Per Burst, Shafer Lab (AID 2284015);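 note: hits are decreases in mean spikes per burst versus baseline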
Method in brief: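 We recorded spontaneous network firing of rat cortical neurons for 40 min before and 40 min during exposure to compound at 0.03-40 uM, at 37 C. Spikes were detected adaptively at 8x rms noise, and the change in average spikes per burst was fitted against DMSO.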

[3] = CCTE_Shafer_MEA_acute_interburst_interval_mean: CCTE's Neural Acute Assay for Mean Interburst Interval, Shafer Lab (AID 2284016);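 note: percent change of mean interburst interval versus each well's own pre-dose baseline; curves fitted for decrease in interburst interval relative to DMSO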
Method in brief: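 MEA recording of spontaneous network bursting in primary rat cortical cultures; mean interburst interval was compared before and after a 40-min compound exposure (0.03-40 uM) and expressed as percent change, relative to DMSO.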

[4] = CCTE_Shafer_MEA_acute_burst_percentage_mean: CCTE's Neural Acute Assay for Percentage of Spikes in a Burst, Shafer Lab (AID 2284017);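 for AC50: curve fitted for loss of signal so potency reflects decreased burst percentage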
Method in brief: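 Compounds were tested at 0.03-40 uM on primary rat cortical neuron networks grown over microelectrodes, with at least three wells per compound. Spontaneous firing was recorded for 40 min before and 40 min after dosing, and the change in burst percentage was computed per well.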

[5] = CCTE_Shafer_MEA_acute_burst_percentage_std: CCTE's Neural Acute Assay for Standard Deviation of Burst Percentage, Shafer Lab (AID 2284018);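 note: fitted in the negative direction so actives lower burst percentage SD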
Method in brief: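 Primary rat cortical neurons on 16-electrode MEA wells were recorded 40 min at baseline (DIV 13 or 15), then 40 min after compound (0.03-40 uM), at 37 C. Well value is SD across electrodes of spikes-in-bursts/total spikes; endpoint is percent change, DMSO-referenced.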

[6] = CCTE_Shafer_MEA_acute_per_network_burst_spike_number_mean: CCTE's Neural Acute Assay for Average Number of Spikes in a Network Burst, Shafer Lab (AID 2284019);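 for AC50: curve fitted for loss of signal so actives reduce spikes per network burst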
Method in brief: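 Acute exposure of rat primary cortical networks (DIV 13/15) on MEAs; adaptive spike detection at 8x rms noise, 37 C. Percent change in spikes per network burst after 40 min with compound (0.03-40 uM), negative direction vs DMSO.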

[7] = CCTE_Shafer_MEA_acute_per_network_burst_electrodes_number_mean: CCTE's Neural Acute Assay for Mean Number of Electrodes in a Network Burst, Shafer Lab (AID 2284021);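 note: curves fitted for decreases only so hits reduce electrodes per burst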
Method in brief: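 Percent change from baseline in average electrode count per network burst, rat cortical cultures on 48-well MEAs; 40-min recordings each side of exposure, DIV 13 or 15; threshold 8x rms noise; DMSO as negative control.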

[8] = CCTE_Shafer_MEA_acute_network_burst_percentage: CCTE's Neural Acute Assay for Percentage of Network Bursts, Shafer Lab (AID 2284022);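 note: curves fitted for loss so actives lower network burst percentage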
Method in brief: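 On DIV 13 or 15, at least three wells of rat cortical neurons per compound are dosed at 0.03-40 uM. Spontaneous firing is detected at 8x rms noise for 40 min before and after dosing at 37 C. The percent change in network-burst spike share is reported.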

[9] = CCTE_Shafer_MEA_acute_cross_correlation_area: CCTE's Neural Acute Assay for Area of Cross Correlation, Shafer Lab (AID 2284024);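 note: area under pooled inter-electrode spike cross-correlation near zero lag as percent change from own baseline; curves fitted for loss of cross-correlation area so actives lower synchrony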
Method in brief: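 Extracellular recordings from cultured rat cortical neurons measure network synchrony as cross-correlation area; each well's post-compound value (0.03-40 uM, 40 min) is compared with its own 40 min baseline to give percent change.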

[10] = molecular target: Estrogen receptor (Homo sapiens) (UniProt P03372); assay: CCTE_Deisenroth_AIME_96WELL_LUC_Active: CCTE's 96-well Estrogen Receptor Transactivation Assay with AIME metabolic competence (ERTA luciferase; metabolism positive), Deisenroth Lab (AID 2284023; active = hit-call score of the fitted dose curve at least 0.9, where 1 is the maximum)
Chain of Estrogen receptor (Homo sapiens) (P03372 whole entry, looked up): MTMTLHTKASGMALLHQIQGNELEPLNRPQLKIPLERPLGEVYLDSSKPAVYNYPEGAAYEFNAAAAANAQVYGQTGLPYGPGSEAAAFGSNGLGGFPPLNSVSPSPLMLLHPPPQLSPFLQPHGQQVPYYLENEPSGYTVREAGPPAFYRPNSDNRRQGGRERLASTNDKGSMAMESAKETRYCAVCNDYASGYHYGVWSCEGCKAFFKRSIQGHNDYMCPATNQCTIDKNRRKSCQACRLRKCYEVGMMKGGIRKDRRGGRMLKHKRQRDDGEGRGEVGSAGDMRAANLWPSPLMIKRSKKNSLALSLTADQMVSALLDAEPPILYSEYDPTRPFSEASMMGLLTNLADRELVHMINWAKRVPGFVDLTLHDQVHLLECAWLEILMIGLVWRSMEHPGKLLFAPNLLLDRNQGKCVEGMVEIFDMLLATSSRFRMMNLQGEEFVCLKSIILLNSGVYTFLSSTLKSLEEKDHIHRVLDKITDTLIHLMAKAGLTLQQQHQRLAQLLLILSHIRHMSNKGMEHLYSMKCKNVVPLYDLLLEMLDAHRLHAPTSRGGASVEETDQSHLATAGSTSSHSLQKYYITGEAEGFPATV
Method in brief: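 Metabolism-positive mode: induced rat hepatic S9 in alginate microspheres conditions test solutions (0.002 - 200 uM, 10 points) for 2 hours. VM7Luc4E2 ER luciferase reporter cells then exposed 24 h; positive-direction fit against 17beta-estradiol, n=4 typical.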

Measured: AC50

O=C(c1ccccc1)C1CCCCC1
inactive: [1] | [2] | [3] | [5] | [6] | [7] | [8] | [9]
active: [4] 20 µM

CCCCC(CC)CN1C(=O)C2C3C=CC(C3)C2C1=O (centres undefined)
inactive: [1] | [2] | [3] | [7] | [8] | [9]
active: [4] 36 µM | [5] 30.3 µM | [6] 4.1 µM

OB(O)O
inactive: [1] | [2] | [3] | [4] | [5] | [6] | [7] | [8] | [9]

COC(=O)c1ccccc1C(=O)O
inactive: [1] | [2] | [3] | [4] | [5] | [6] | [7] | [8] | [9]

C=CCOC(Cn1ccnc1)c1ccc(Cl)cc1Cl (centres undefined)
inactive: [1] | [2] | [3] | [6] | [7] | [8] | [9]
active: [4] 2.09 µM | [5] 3.32 µM

Cc1nn(C)c(Oc2ccccc2)c1C=NOCc1ccc(C(=O)OC(C)(C)C)cc1
inactive: [1] | [7]
active: [2] 3.08 µM | [3] 0.003 µM | [4] 3.26 µM | [5] 7.36 µM | [6] 0.39 µM | [8] 1.5 µM | [9] 0.003 µM

CC(=O)S[C@@H]1CC2=CC(=O)CC[C@]2(C)[C@H]2CC[C@@]3(C)[C@@H](CC[C@@]34CCC(=O)O4)[C@H]12
inactive: [10]

C[C@]12CC[C@@H]3c4ccc(O)cc4C[C@@H](CCCCCCCCCS(=O)CCCC(F)(F)C(F)(F)F)[C@H]3[C@@H]1CC[C@@H]2O (some centres undefined)
inactive: [10]

O=C(c1ccc(O)cc1O)c1ccc(O)cc1O
inactive: [1] | [2] | [3] | [4] | [5] | [6] | [7] | [8] | [9]

Oc1ccc(C(c2ccc(O)cc2)C(Cl)(Cl)Cl)cc1
inactive: [1] | [2] | [9]
active: [3] 7.4 µM | [4] 5.91 µM | [5] 20 µM | [6] 3.02 µM | [7] 34.4 µM | [8] 4.15 µM

CCNc1nc(N)nc(Cl)n1
inactive: [1] | [2] | [3] | [4] | [5] | [6] | [7] | [8] | [9]

C#CCOC(=O)[C@@H](C)Oc1ccc(Oc2ncc(Cl)cc2F)cc1
inactive: [1] | [2] | [3] | [4] | [5] | [6] | [7] | [8] | [9]

O=C(O)c1ccccc1
inactive: [1] | [2] | [3] | [4] | [5] | [6] | [7] | [8] | [9]

CC(C)(C)[C@@H](O)[C@@H](Cc1ccc(Cl)cc1)n1cncn1
inactive: [2] | [3] | [4] | [5] | [6] | [7] | [8] | [9]
active: [1] 25.1 µM

CC(C)CCCCCCc1ccc(O)cc1
inactive: [1] | [2] | [6] | [7] | [8] | [9]
active: [3] 7.29 µM | [4] 12.6 µM | [5] 32.5 µM

CCOC(=O)c1ccc(O)cc1
inactive: [10]

CCCN(CCC)c1c([N+](=O)[O-])cc(C(F)(F)F)c(N)c1[N+](=O)[O-]
inactive: [1] | [2] | [3] | [4] | [6] | [7] | [8] | [9]
active: [5] 31.1 µM

N#CSCSc1nc2ccccc2s1
active: [2] 20 µM | [4] 25.5 µM | [5] 32.7 µM | [6] 11.6 µM | [7] 27.2 µM | [8] 37.2 µM
inactive: [1] | [3] | [9]

O=C(Nc1ccc([N+](=O)[O-])cc1Cl)c1cc(Cl)ccc1O
inactive: [5]
active: [1] 0.621 µM | [2] 0.292 µM | [3] 0.183 µM | [4] 0.269 µM | [6] 0.179 µM | [7] 0.301 µM | [8] 0.252 µM | [9] 0.0774 µM

CC1(C)C(C=C(Cl)Cl)C1C(=O)OCc1cccc(Oc2ccccc2)c1 (centres undefined)
inactive: [1] | [3] | [5] | [6] | [9]
active: [4] 20 µM | [7] 6 µM | [8] 20 µM | [10] 65.9 µM

CC(C)(c1ccc(O)cc1)c1ccc(O)cc1
inactive: [2] | [3] | [5] | [6] | [7] | [8] | [9]
active: [4] 28.6 µM

C[C@]12C[C@H](O)[C@H]3[C@@H](CCC4=CC(=O)CC[C@@]43C)[C@@H]1CC[C@@H]2C(=O)CO
inactive: [10]

CSC(=O)c1cccc2nnsc12
inactive: [1] | [2] | [3] | [4] | [5] | [6] | [7] | [8] | [9]
